Source: PubChem BioAssay AID1006 (Sanford-Burnham Center for Chemical Genomics, 2008)
Among all 200,000 compounds or so, about 3,000 (1.5%) were called active. This excerpt belongs to a sample that is enriched for actives. Values without a mark were called inactive.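 The calls were made as follows: active = inhibition above about 50% when tested at 10 µM (limit read from the data); inactive = the rest.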

What follows are compounds tested against Luciferin 4-monooxygenase (Photinus pyralis) (UniProt P08659) (assay: firefly luciferase enzyme inhibitors, primary screen, artefact control for luciferase-based inhibitor screens, biochemical, luminescence, ATPLite (AID 1006)). Conditions: 10 min, at 10 µM, hits give high values.
Sequence of Luciferin 4-monooxygenase (Photinus pyralis) (P08659 whole entry, looked up): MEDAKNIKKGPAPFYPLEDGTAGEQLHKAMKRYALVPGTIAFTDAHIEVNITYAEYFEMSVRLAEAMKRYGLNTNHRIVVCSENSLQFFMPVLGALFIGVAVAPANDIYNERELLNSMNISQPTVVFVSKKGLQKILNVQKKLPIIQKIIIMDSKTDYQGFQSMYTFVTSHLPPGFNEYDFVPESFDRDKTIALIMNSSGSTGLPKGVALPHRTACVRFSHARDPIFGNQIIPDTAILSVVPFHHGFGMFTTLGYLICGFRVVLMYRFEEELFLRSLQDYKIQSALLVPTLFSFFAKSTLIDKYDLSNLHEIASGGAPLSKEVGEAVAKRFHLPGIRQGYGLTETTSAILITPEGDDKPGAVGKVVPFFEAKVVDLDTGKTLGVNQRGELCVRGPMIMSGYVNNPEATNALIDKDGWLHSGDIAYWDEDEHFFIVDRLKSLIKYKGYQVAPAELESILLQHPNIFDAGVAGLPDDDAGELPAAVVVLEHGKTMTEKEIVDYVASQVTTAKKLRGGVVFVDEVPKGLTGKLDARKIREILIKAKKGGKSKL
Work on `Cc1ccc2nc(-c3ccncc3)cc(C(=O)Nc3ccc(OC(F)F)cc3)c2c1` yielded an inhibition of -8%. For `O=C(Cc1cccc2ccccc12)Nc1ccc2oc(-c3ccccc3)nc2c1`, the inhibition was 2.6%. `O=C(CSc1ccccc1)Nc1ccc(C(=O)Nc2cccc(O)c2)cc1` gave an inhibition of 1.9%. `O=C(Cc1ccc(F)cc1)N1CCN=C1SCc1cccc([N+](=O)[O-])c1` gave an inhibition of -8.2%. For `CCc1ccc(-c2nnn(Cc3nn[nH]n3)n2)cc1`, the inhibition was -1.9%. Compound `O=C(c1cn(-c2ccccc2)nc1-c1cc2ccccc2oc1=O)N1CCOCC1` has an inhibition of -8.2%. Compound `Cc1ccc(S(=O)(=O)Nc2nc(N)n(-c3ccccc3)n2)cc1` has an inhibition of -5.1%. For `CCCOc1ccc(C(=O)NCCc2ccccc2)cc1`, the inhibition was 70.6% (active). Compound `C[C@@H]1NC(=O)c2cc([N+](=O)[O-])cc(F)c2NCCC[C@@H](C(N)=O)NC(=O)[C@H](CC(N)=O)NC1=O` has an inhibition of -4.9%. With `COc1cccc(OC)c1C(=O)NC(=S)NCc1ccco1` the inhibition was -2.1%. `COc1ccccc1NC(=O)COC(=O)Cc1ccc(S(=O)(=O)N2CCCCC2)s1` gave an inhibition of -8.3%. `Cc1ccc(C2=N/C(=C\c3ccc(OS(=O)(=O)c4ccc(C)cc4)cc3)C(=O)O2)cc1` gave an inhibition of -8.9%. `O=C(CSc1nncs1)NC1CCCc2ccccc21` (stereo unspecified) gave an inhibition of -8.5%. With `CCO[C@H]1OC(C(=O)Nc2ccccc2)=C[C@@H](C2CC2)[C@@H]1CCCO` the inhibition was -0.3%. `COC(=O)c1ccc(/C=N/OCC(=O)Nc2cc(F)ccc2F)cc1` showed an inhibition of 0%. In the case of `CN(c1ccc2nc3ccccc3c(=O)n2n1)C1CCCCC1`, the inhibition is reported as 96.2% (active). For `Cc1cc(/C=C(/C#N)C(=O)Nc2ccc(Cl)cc2)c(C)n1-c1cccnc1`, the inhibition was -3.9%. In the case of `O=C(Nc1cccc(O)c1)c1ccc(C(=O)c2ccccc2)o1`, the inhibition is reported as 69.9% (active). For `CC1CN/C(=C\C(=O)c2ccc(Br)cc2)C(=O)N1` (stereo unspecified), the inhibition was 52.4% (active). `c1ccc2c(NC3C4CC5CC(C4)CC3C5)nc(N3CCOCC3)nc2c1` (stereo unspecified) gave an inhibition of -8.2%. Work on `CCC(=O)NC(=Nc1nc2ccccc2s1)NC(=O)CC` yielded an inhibition of 11.6%. With `NC1=NN(c2cccc(C(=O)O)c2)C(=O)C1` the inhibition was -2.1%. For `C=CCNc1scc(-c2ccccc2)[n+]1CC=C`, the inhibition was -5.9%. Compound `O=C(CCC(=O)Nc1ccccc1)N/N=C/c1ccccc1F` has an inhibition of -1.2%. Compound `c1csc(-c2nnc(COc3ccc4c(c3)OCO4)o2)c1` has an inhibition of 5.4%. For `COc1ccc(NC(=O)Nc2cccc3cccnc23)cc1`, the inhibition was 65.4% (active). In the case of `COc1ccc2oc(-c3cccc(NC(=O)CSc4ccc(Cl)cc4)c3)nc2c1`, the inhibition is reported as 3%. In the case of `COc1ccc(-c2nc(-c3ccccc3)no2)c(OC)c1`, the inhibition is reported as 85.4% (active). With `CCO[C@H]1OC(C(=O)O)=C[C@@H](C2CCCCC2)[C@@H]1CCCO` the inhibition was -12%. `CC(C)(C)c1nnc(N/N=C/c2ccc(O)cc2)n(N)c1=O` showed an inhibition of 17.8%. With `O=C(CCCN1C(=O)/C(=C/c2ccco2)SC1=S)Nc1ccccc1` the inhibition was -3.2%. Work on `CN(c1nc2ccccc2n2c(-c3ccco3)nnc12)S(=O)(=O)c1ccccc1` yielded an inhibition of -2.9%. `C=CCn1c(C)cc(C(=O)CN2C(=O)c3ccccc3C2=O)c1C` was tested, and the inhibition was 57.4% (active). `COc1ccc(Nc2ncc(F)c(N3CCOCC3)n2)cc1` was tested, and the inhibition was 75.2% (active). `O=C(Oc1ccc([N+](=O)[O-])cc1)c1ccc2ccccc2n1` gave an inhibition of 41.6%. With `C/C(=N\Nc1ncc(Cl)cc1Cl)c1cccs1` the inhibition was 57.2% (active). In the case of `CCOc1cc(NC(=O)c2ccccn2)c(OCC)cc1NC(=O)c1ccc(OC)cc1`, the inhibition is reported as -2.9%. `O=C(COC(=O)c1n[nH]c2ccccc12)NCc1ccccc1` gave an inhibition of -1.4%. `CCc1ccc2oc(-c3ccc(N)cc3)nc2c1` was tested, and the inhibition was 80.7% (active). With `COc1ccc(C(=O)NC(=S)Nc2ccc(N3CCCC3)cc2)cc1OC` the inhibition was -14.5%. In the case of `Cn1cc([N+](=O)[O-])c(C(=O)Nc2cnn(Cc3ccc(F)cc3)c2)n1`, the inhibition is reported as -8.5%. For `O=C(CCl)N(Cc1cccc([N+](=O)[O-])c1)c1cccc(Cl)c1`, the inhibition was -6.8%. `Cc1cccc(N=C2NN=C(c3c[nH]c4ccccc34)CS2)c1` was tested, and the inhibition was -4.7%. `CCCOC(=O)Nc1ccccc1C(N)=O` showed an inhibition of -2.5%. In the case of `COc1cccc(CC2(CO)CCCN(Cc3nc(-c4cccs4)oc3C)C2)c1` (stereo unspecified), the inhibition is reported as -8.7%. In the case of `COc1ccccc1CNC(=O)c1ccc(SC)cc1OC`, the inhibition is reported as -4.7%. With `COc1cc(CN2CCNC(=O)C2CC(=O)NCCc2ncccc2C)cc(OC)c1` (stereo unspecified) the inhibition was -1.3%. With `CNC(=O)c1cc2c(ccc3ccccc32)oc1=N` the inhibition was 7.1%. Compound `Cc1nc2ccc(NC(=S)N3CCC(C)CC3)cc2nc1C` has an inhibition of -2.6%. Work on `Cc1ccc(-n2c(C)cc(C(=O)CN3C(=O)C(=O)N(C4CCCC4)C3=O)c2C)cc1` yielded an inhibition of -7.1%. Compound `Cc1ccc(S(=O)(=O)N(NC2=NS(=O)(=O)c3ccccc32)C(=O)c2ccccc2)cc1` has an inhibition of 0.4%. `COc1cc(/C=N/NC(=O)c2ccccc2)ccc1OS(=O)(=O)c1ccccc1` was tested, and the inhibition was -2.6%. Compound `CC/C(Cc1ccccc1)=N/NC(=O)CCn1nnc2ccccc21` has an inhibition of -3.6%. For `COc1cccc(-c2nc3cc(C)ccc3o2)c1`, the inhibition was 82.8% (active). For `COc1ccc(C(=O)OCC(=O)NC(=O)CCSc2ccccc2)cc1`, the inhibition was -0.8%. `O=C(O)c1ccc2c(c1)C(=O)N(c1ccc(/C=C/C(=O)c3ccccc3)cc1)C2=O` showed an inhibition of -0.5%. For `CN(CCN1CCOCC1)Cc1nc(-c2ccc3c(c2)OCO3)no1`, the inhibition was -5.1%. `O=C(Nc1cccc(S(=O)(=O)Nc2ccc(Cl)cc2)c1)c1ccc2c(c1)OCCO2` gave an inhibition of -5.3%. `O=C(NCc1ccco1)c1cccn2c(=O)c3c4c(sc3nc12)CCCC4` showed an inhibition of -5.5%. `COc1cc(C(=S)NC2CCCCC2)ccc1O` gave an inhibition of -2.8%. `CCOc1ccc2nc(C(=O)N3CCCC(C)C3)sc2c1` (stereo unspecified) was tested, and the inhibition was 56% (active). For `COc1ccc(Cn2c(-c3ccc(Cl)cc3)c[n+]3ccccc23)cc1`, the inhibition was 7.2%. Compound `CC(C)(C)C1C/C(=C/c2ccco2)C(=O)/C(=C/c2ccco2)C1` (stereo unspecified) has an inhibition of -5.4%. For `C=C(C)c1cccc(C(C)(C)NC(=O)NC2CCCC2)c1`, the inhibition was -3.3%. In the case of `O=C(Nc1ccc(Cl)cn1)c1ccc2c(c1)OCCO2`, the inhibition is reported as 82.7% (active). `COc1ccc(-c2cn3cccnc3n2)cc1` was tested, and the inhibition was 59.3% (active).
